The campaign covered roughly 85,000 compounds. About 5,100 (6%) were called active. This is one part of a sample in which actives are shown more often than they occur. A number with no mark means an inactive call.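 How the source made its calls: active means viability at or below 40%; inactive means viability above 40%.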
Experiment: H69AR cell viability reduction – human, 86K library, primary screen (AID 598);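 further: multidrug resistant small cell line overexpressing MRP-1 efflux transporter; 100% = mean luminescence of untreated control wells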
Conditions: H69AR lung tumor viability, ATP luminescence, 72 h; at 10 µM; active compounds read low

Compound	viability
COc1cc(C(=O)Nc2nccs2)cc(OC)c1OC	84.2%
COC(=O)c1ccc(CSc2nnc(NC(C)C)s2)cc1	98.2%
Cc1cccc(C(=O)Nc2ccccc2N2CCN(c3ccc(F)cc3)CC2)c1	89.6%
CC(C)(C)c1nc2ccccc2c(=O)n1N1C(=O)c2ccccc2C1=O	63.5%
O=C(OCC#CCSc1nnc(-c2ccncc2)o1)c1sc2ccccc2c1Cl	2.76% (active)
O=C1CCCCC(=O)c2ccccc2N1	102%
CCN(CC)S(=O)(=O)c1ccc2c3c(cccc13)C(=O)S2	69%
Cc1noc(/C=C/c2ccco2)c1S(=O)(=O)N1CCC(C(=O)N2CCc3ccccc32)CC1	81.4%
Cc1ccc(S(=O)(=O)N2CCC(C(=O)NCC3CCCO3)CC2)cc1 (stereo not drawn)	105%
OC(CN=c1sc2ccccc2n1CC(O)COc1ccccc1)COc1ccccc1 (stereo not drawn)	23.3% (active)
COc1ccc(-c2nnco2)cc1OC	107%
CC(C)C(=O)N1c2ccccc2NC2=C(C(=O)CCC2)C1c1ccc(N(C)C)cc1 (stereo not drawn)	74.9%
Cc1nc(NNC(=O)c2ccccc2)cc(-c2ccccc2)n1	91.7%
CCOC(=O)c1sc(NC(=O)CCN2CCOCC2)c(C(=O)OCC)c1C	45.7%
O=C(Cc1ccc(-n2c(=O)[nH]c3ccccc3c2=O)cc1)N1CCN(c2cccc(Cl)c2)CC1	89.4%
O=C(OC1CCOC1=O)c1ccc(-c2nc3ccccc3s2)s1 (stereo not drawn)	92.7%
CCOc1ccc2nc(NC(=O)CSc3nc4c(c(=O)n(C)c(=O)n4C)n3CC)sc2c1	14.9% (active)
CCCNC(=O)c1ccc(Cl)c(Cl)c1	96%
O=C(NCc1ccco1)C1(c2ccc(Cl)cc2)CCCC1	96.8%
Cc1ccc(F)c(NC(=O)CCc2ccccc2)c1	97.8%
CCCCc1nc(NCCN)c(C#N)c2c1CSC(C)(C)C2	1.08% (active)
Cn1c(-c2sc3cc(C(F)(F)F)cnc3c2-c2ccccc2)n[nH]c1=S	92.5%
COc1cccc(OCC(=O)Nc2ccccc2C(N)=O)c1	85.5%
COc1ccc(CN2CN(C(C)C)CSC2=S)cc1	0.67% (active)
CCC(c1nnnn1Cc1ccco1)N(CCc1ccccc1)Cc1cc2cccc(C)c2[nH]c1=O (stereo not drawn)	67.3%

Compound	viability
CCC1(C)Cc2c(sc3nc(SC)nc(N)c23)CO1 (stereo not drawn)	62.6%
CCN(CC)C(=O)CN(c1cccc(OC)c1)S(=O)(=O)c1ccc(C)cc1	82.3%
Cc1cccc2cc(C#N)c(N3CCCC3)nc12	100%
Cc1ccc(OCC(=O)N/N=C\c2ccco2)c(C)c1	93.4%
COc1ccccc1NC(=O)c1ccc(C)s1	92.7%
O=C1N=C(N2CCCC2)S/C1=C\c1cccc(Br)c1	36.9% (active)
O=C(Cc1cccc2ccccc12)Nc1ccc2oc(-c3ccccc3)nc2c1	59.7%
Cc1cc2c(c(=O)n1Cc1ccco1)C(c1ccccc1)C(C#N)=C(N)O2 (stereo not drawn)	70%
Cc1cccc(C(=O)N2CCCN(C(=O)c3cccc(C)c3)CC2)c1	94.6%
CC(C)Oc1ccc(C(=O)NC(C)(C)CO)cc1	106%
COc1ccc(-c2cc(C(F)(F)F)nc(NCc3cccnc3)n2)cc1	92.9%
CC1CC(C)CN(CC(=O)N2c3ccccc3CCc3ccccc32)C1 (stereo not drawn)	82.7%
COC(=O)COc1ccc2oc(=O)cc(C)c2c1	91.9%
N/C(=N\OC(=O)Nc1ccc(Cl)c(Cl)c1)c1ncc(C(F)(F)F)cc1Cl	19.4% (active)
COc1cccc(NC(=O)CN2CCN(c3nc(-c4cccc(OC)c4)cs3)CC2)c1	93.2%
Cc1cccc(C)c1NC(=O)CCCSc1nnc(-c2ccco2)n1-c1ccccc1	34.3% (active)
CC(C)(C)n1nnnc1C(c1ccc(F)cc1)N1CCN(Cc2ccc3c(c2)OCO3)CC1 (stereo not drawn)	81.2%
CCN(CC(=O)NCc1cccs1)c1nnnn1-c1ccccc1	14% (active)
Nc1c(C(=O)NCc2ccccc2)sc2nc3c(cc12)C(=O)CCC3	65.5%
CC(C)CCNC(=O)Cn1c(=O)oc2cc(S(=O)(=O)N3CC(C)CC(C)C3)ccc21 (stereo not drawn)	40.8%
O=C(NCC1CCC(C(=O)O)CC1)OCc1ccccc1 (stereo not drawn)	98.5%
O=C(Nc1ccccc1N1CCN(C(=O)c2ccccc2)CC1)c1ccc2c(c1)OCO2	81.8%
COc1ccc(C2(CNC(=O)C(c3ccccc3)c3ccccc3)CCOCC2)cc1OC	74.8%
CN(Cc1ccccc1)C(=O)COc1ccccc1	97.9%
CCOC(=O)C1CCCN(C(=O)CN(c2ccc(OC)cc2)S(=O)(=O)c2c(C)noc2C)C1 (stereo not drawn)	78.5%

Compound	viability
N#Cc1c(N)nc2c3c(sc(=N)c2c1N)NC(=O)CC3c1ccccc1Cl (stereo not drawn)	113%
Cc1cc(Br)ccc1NC(=O)C1CCCO1 (stereo not drawn)	101%
CCOC(=O)C1CCN(C(c2cc3cc(C)cc(C)c3[nH]c2=O)c2nnnn2C2CCCCC2)CC1 (stereo not drawn)	6.09% (active)
C/C=C/C(=O)Nc1nnc(C(C)C)s1	96.5%
COc1ccccc1N1CCN(C(=O)c2cn(-c3ccccc3)nc2-c2cccnc2)CC1	21.9% (active)
Cc1nnc(NC(=O)CSc2nccn2-c2cccc(C)c2C)s1	29.5% (active)
C/C(=N\NC(=O)c1nc(C)cc(C)n1)c1ccccc1	99.7%
COc1ccccc1NC(=O)/C=C/C(N)=O	2.11% (active)
O=S(=O)(NCC1OCCc2ccccc21)c1ccccc1 (stereo not drawn)	87.1%
CCOCCOCCC(C(=O)O)P(=O)(c1ccccc1)c1ccccc1 (stereo not drawn)	103%
COC(=O)Cn1nc(-c2ccccc2)c2cc(Cl)ccc21	98.3%
COc1ccc(-c2c3c(=O)n(C)c(=O)n(C)c3cn2-c2cccc(OC)c2)cc1	71.5%
CC1(C)CC(=O)C=C(N2CCCC2)C1	95.2%
CC(C)Cn1c(N)c(C(=O)NCc2cccs2)c2nc3ccccc3nc21	1.75% (active)
O=C(Nc1cc(N2CCOCC2)ncn1)NC1(C(F)(F)F)Oc2ccc(Cl)cc2O1 (stereo not drawn)	29.6% (active)
Cc1cc(C)c2cc(CN(Cc3nnnn3Cc3ccc(F)cc3)C3CCCC3)c(=O)[nH]c2c1	64.6%
CSc1nc(-c2ccco2)nn1C(=O)CCc1ccccc1	94.3%
CCOc1ccc(NC(=O)c2ccccc2NS(C)(=O)=O)cc1	94.1%
CCN(CC)CC(=O)c1c[nH]c2ccc(OC)cc12	77.2%
Cc1ccccc1NC(=O)NCc1ccco1	99.6%
Cn1cnc([N+](=O)[O-])c1Nc1ccccc1O	100%
COCc1nc2ccccc2n1Cc1ccccc1Br	98.2%
CCCOC(=O)c1[nH]c2c(c1C)C(=O)CC(c1cc(OC)c(OC)c(OC)c1)C2 (stereo not drawn)	80.3%
COc1ccc(N2CCN(CCNC(=O)CCN3C(=O)COc4ccccc43)CC2)cc1	86.1%
COc1cc(NS(=O)(=O)c2ccc(NC(C)=O)cc2)cc(OC)c1	90.3%

Compound	viability
COc1ccc(-c2nn(-c3ccccc3)cc2C(=O)Nc2nc(CC(C)=O)ns2)cc1	86.5%
Cc1onc(-c2ccccc2Cl)c1C(=O)OCC(=O)c1ccccc1	97%
O=C(NCCOc1ccccc1)c1ccccc1	91.4%
COCC(=O)Nc1ccc(Br)cc1	101%
Cc1cccc(-c2noc(-c3ccc(F)cc3)n2)c1	91.5%
COc1ccc(S(=O)(=O)Nc2ccc(F)cc2)c(C)c1C	101%
O=C1Nc2cc(Cl)c(Cl)cc2N(O)N1c1cc(Cl)cc(Cl)c1	102%
COc1ccc(NC(=O)C2C3C=CC(C3)C2C(=O)NCc2ccccn2)c(OC)c1 (stereo not drawn)	93.1%
COc1ccc(CNCCCO)cc1OC	111%
CCCC(C)C(=O)Nc1ccc(NC(C)=O)cc1 (stereo not drawn)	103%
O=C(NCCC1=CCCCC1)C1CCN(Cc2cnn(-c3ccccc3)c2-n2cccc2)CC1	26% (active)
CC(=O)OC(C(=O)NC1CCCCC1)c1ccccc1 (stereo not drawn)	92.1%
O=c1c2ccccc2nc2n1C1(CCCCC1)Cc1ccccc1-2	83.7%
Cc1ccc(SCC(=O)c2cc(C)c(OC(=S)N(C)C)c(C)c2)cc1	64.6%
COc1ccc(Br)cc1CN1CCN(C(=O)c2cccc(OC)c2OC)CC1	70.4%
Cc1cc(C(=O)Nc2ccccc2N2CCOCC2)c2ccccc2n1	67.9%
O=C(CN1CCN(c2ncc(C(F)(F)F)cc2Cl)CC1)Nc1ccc2c(c1)OCO2	105%
CC(=O)c1cccc(NC(=O)N2CCCC2C(=O)NCCc2ccccc2)c1 (stereo not drawn)	91.7%
CC(C)c1ccc(NC(=O)NC2CCCCC2)cc1	25.6% (active)
COc1ccc(C2CC(=O)Nc3cc(C)c(C)cc32)c(OC)c1OC (stereo not drawn)	78.6%
CC/C(O)=N\S(=O)(=O)c1ccc(N=NN(C)C)cc1	85.7%
COc1ccc(C2SCCN2S(=O)(=O)c2ccccc2)cc1OC (stereo not drawn)	81.4%
CC(C)NS(=O)(=O)c1ccc(NC(=O)C2CCCCC2)cc1	109%
